# Compounds with a hit are over-represented: about 1.2% of the library has one in this group of screens.
# RGS4-Gao reg = human RGS4-Galphao interaction regulation; P09471; Multiplexed bead flow cytometry, RGS4-Galphao binding; actives lie on both sides; binding response (% of control), % at 10 µM; hit rate 0.33% among 220,000; AID 1415; in the data active = binding response below about 49% or above about 150%; inactive = in between;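 also: fluorescent Galphao activated with aluminum fluoride binding bead-coupled RGS4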
# Target sequence (P09471 whole entry, looked up): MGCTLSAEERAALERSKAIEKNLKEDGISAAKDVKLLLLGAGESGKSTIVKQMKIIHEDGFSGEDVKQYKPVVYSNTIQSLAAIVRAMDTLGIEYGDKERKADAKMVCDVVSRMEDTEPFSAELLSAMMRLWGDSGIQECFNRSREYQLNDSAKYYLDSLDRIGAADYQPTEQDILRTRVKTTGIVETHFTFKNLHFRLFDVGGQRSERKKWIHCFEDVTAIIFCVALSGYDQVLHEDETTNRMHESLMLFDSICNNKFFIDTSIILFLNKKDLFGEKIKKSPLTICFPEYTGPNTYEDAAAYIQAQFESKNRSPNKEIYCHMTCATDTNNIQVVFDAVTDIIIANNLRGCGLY
# GSH bead fluor = GSH bead compound fluorescence profile; fluorescence (KMESF) at 10 µM; GSH beads flow cytometry, compound fluorescence 488/530 nm; hits give high values; hit rate 0.25% among 190,000; in the data active = fluorescence above about 89;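 also: glutathione beads carrying GST-tagged Bcl family fusion proteins plus one bare bead set; values are compound well signal with DMSO vehicle wells as background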
# RGS8-Gao = human RGS8-Galphao interaction regulation | P09471 | multiplexed bead flow cytometry, RGS8-Galphao binding; actives lie on both sides | response (percent of control binding), % at 10 µM | hit rate 0.34% among 220,000; in the data active = response below about 60% or above about 140%; inactive = in between;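 also: Galphao activated as the GDP aluminium fluoride complex binding bead-coupled RGS8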
# RGS7-Gao = human RGS7-Galphao interaction regulation | P09471 | Multiplexed bead flow cytometry, RGS7-Galphao binding; actives lie on both sides | binding response (% of control), % at 10 µM | hit rate 0.35% among 220,000; in the data active = binding response below about 49% or above about 150%; inconclusive = no clear call, values can overlap the other calls; inactive = in between;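 also: fluorescent Galphao held in activated GDP-AlF4 state binding bead-coupled RGS7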
# Avidin fluor = compound fluoresces at 488/530 nm on avidin beads | AID 1775 | fluorescence (KMESF) at 10 µM | compound fluorescence 488/530 nm, flow cytometry; hits give high values | hit rate 0.38% among 220,000; in the data active = fluorescence above about 47
# RGS16-Gao = modulates binding between human RGS16 and Galphao; bead-based flow cytometry RGS16-Galphao binding, fluorescence; actives lie on both sides; hit rate 0.38% among 220,000; AID 1441; binding response (% of control), % at 10 µM; O15492+P09471;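 also: Galphao activated by GDP with aluminum fluoride before binding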
# Target sequence (O15492 whole entry, looked up): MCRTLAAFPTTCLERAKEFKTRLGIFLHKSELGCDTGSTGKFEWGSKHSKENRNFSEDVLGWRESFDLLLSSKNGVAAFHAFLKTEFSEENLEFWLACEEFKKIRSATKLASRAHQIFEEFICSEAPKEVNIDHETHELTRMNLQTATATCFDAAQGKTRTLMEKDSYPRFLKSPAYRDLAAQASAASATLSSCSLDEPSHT
# Target sequence (P09471 whole entry, looked up): as the sequence (P09471 whole entry, looked up) above
# RGS-Gao = regulators of human RGS4-Galphao interaction. AID 1504. multiplexed bead flow cytometry, RGS–Galpha-o binding. shares compounds with RGS16-Gao. hit rate 99% among 1,600. RGS4–Galpha-o binding response, % at 10 µM;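 also: fluorescently labeled Galpha-o bound to GDP with aluminium fluoride binding biotinylated RGS beads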
# Biotin-avidin = interferes with biotinylated probe binding to avidin beads | inhibition, % at 10 µM | 1,700 tested, under 10 active | shares compounds with RGS16-Gao | AID 1783 | streptavidin beads, fluorescein-biotin binding, flow cytometry;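 active = inhibition above 50%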;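 also: median green fluorescence of gated singlet beads compared with DMSO control wells; 0% = DMSO wells and 100% = complete loss of bead fluorescence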
# RGS8-Gao confirm = RGS8-Galphao interaction regulation, single point confirmation | shares compounds with RGS16-Gao | bead-based flow cytometry RGS8-Galphao binding, fluorescence; actives lie on both sides | binding response (% of control), % at 10 µM | hit rate 3% among 1,700 | AID 1836; in the data active = binding response below about 72% or above about 130%; inactive = in between;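 also: Galphao activated as GDP AlF4 complex before binding bead RGS8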
# RGS7-Gao confirm = confirmation of regulators of human RGS7-Galphao interaction | response (percent of control binding), % at 10 µM | hit rate 7.8% among 1,700 | shares compounds with RGS16-Gao | bead-based flow cytometry RGS7-Galphao binding; actives lie on both sides; in the data active = response below about 75% or above about 130%; inactive = in between;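 also: fluorescent Galphao activated with GDP and aluminum fluoride binding bead-coupled RGS7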
# RGS16-Gao single = confirmation of regulators of human RGS16-Galphao interaction. shares compounds with RGS16-Gao. bead-based flow cytometry, RGS16-Galphao binding; actives lie on both sides. response (% of control binding), % at 10 µM. hit rate 4% among 1,700; in the data active = response below about 74% or above about 130%; inactive = in between;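 also: Galphao activated as the GDP aluminium fluoride complex binding bead-coupled RGS16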
# RGS4-Gao confirm = RGS4-Galphao interaction regulation, single point confirmation; AID 1840; RGS4-Galphao binding, multiplexed bead flow cytometry; actives lie on both sides; binding response (% of control), % at 10 µM; shares compounds with RGS16-Gao; hit rate 4% among 1,700; in the data active = binding response below about 74% or above about 130%; inactive = in between
# RGS19-Gao single = confirmation of regulators of human RGS19-Galphao interaction. hit rate 5% among 1,700. response (percent of control binding), % at 10 µM. shares compounds with RGS16-Gao. bead-based flow cytometry RGS19-Galphao binding; actives lie on both sides; in the data active = response below about 50% or above about 160%; inactive = in between;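 also: 100% = no compound control and 0% = blank background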
# Numbers without * were called inactive; i = inactive; ? = inconclusive; nt = not tested or not shown; [ ] = remark or other dose. Unless noted, no rule for the calls is given here.
SMILES,RGS4-Gao reg,GSH bead fluor,RGS8-Gao,RGS7-Gao,Avidin fluor,RGS16-Gao,RGS-Gao,Biotin-avidin,RGS8-Gao confirm,RGS7-Gao confirm,RGS16-Gao single,RGS4-Gao confirm,RGS19-Gao single
CCOc1c(Br)cc(/C=C2/SC(=O)N(CC(=O)N3CCCC3)C2=O)cc1OC,81,38,76,83,2,7,nt,nt,nt,nt,nt,nt,nt
O=C(O)c1c2c(nc3ccc(S(=O)(=O)N4CCC(C(=O)NC5CCCCCC5)CC4)cc13)CCCC2,99,11,100,96,9,99,nt,nt,nt,nt,nt,nt,nt
C=CCN(CC(=O)NCc1ccccc1)C(=O)c1csnn1,nt,49,nt,nt,nt,nt,nt,1,100,100,99,100,91
Cc1sc2nc(CN3CCOCC3)nc(N3CCOCC3)c2c1C,116,73,143*[activator],117,4,413,116*,0,104,105,103,103,102
CCc1cccc(NC(=O)Cn2c3[n+](c4ccc(C(F)(F)F)cc42)CCCCC3)c1,128,9,147*[activator],126,4,238*[activator],128*,-1,106,108,105,108,113
CCCOc1ccc(-c2nc[nH]c2[N+](=O)[O-])cc1,98,10,102,101,17,95,nt,nt,nt,nt,nt,nt,nt
O=C(CSc1nnnn1-c1ccccc1)Nc1ccc(Cl)cc1,101,24,98,96,13,101,nt,nt,nt,nt,nt,nt,nt
O=C(CN1C(=O)NC2(CCCCCCC2)C1=O)N1CCN(C(=O)c2ccco2)CC1,120,38,125,118,8,199*[activator],120*,-2,101,91,99,94,100
COC(=O)Cn1nnc(N2CCOCC2)n1,90,nt,100,?,4,95,nt,nt,nt,nt,nt,nt,nt
COc1cccc(Oc2cn[nH]c2-c2ccc(OC)cc2O)c1,133,28,93,281*[activator],187*,107,133*,nt,nt,nt,nt,nt,nt
O=c1c2ccccc2sn1-c1ccc(S(=O)(=O)N2CCCC2)cc1,92,9,31*,89,4,-3.0*,92*,1,59*,85,40*,91,8.6*
O=C(O)/C=C/C(=O)N1CCN(S(=O)(=O)c2cccc(C(F)(F)F)c2)CC1,100,23,101,98,10,105,nt,nt,nt,nt,nt,nt,nt
CC(C)N1CCC(N2CCN(Cc3ccc(C#CC(C)(C)O)s3)CC2CCO)CC1 (configuration not stated),142,18,84,275*[activator],134*,98,142*,3,100,103,99,100,97
CC1=CC=CN2CC(O)CN=C12 (configuration not stated),106,15,103,104,26,98,nt,nt,nt,nt,nt,nt,nt
COc1ccc(Oc2ccc(/C=C/C(=O)c3ccc(O)cc3)cc2[N+](=O)[O-])cc1,104,18,101,101,5,104,nt,nt,nt,nt,nt,nt,nt
CCC12CN3CCN(CC(C3)/C1=N\NC(=O)c1ccc(F)cc1)C2,42*,13,55*,43*,6,38,nt,-1,99,99,98,98,97
CC1=NCCN1CCNC(=O)Nc1cc(C)cc(C)c1,47*,nt,67,?,3,47,nt,-1,101,101,102,102,101
O=C(NCCc1ccncc1)Nc1ccccc1Cl,88,9,95,194*[activator],126*,97,88*,0,97,89,97,97,86
CCN(CC)C(=S)NC(=O)c1cc(OC)c(OC)c(OC)c1,103,18,101,?,9,100,nt,nt,nt,nt,nt,nt,nt
CCOC(=O)c1sc(-c2cccc(C(F)(F)F)c2)nc1O,97,nt,75,?,7,96,nt,0,100,94,100,98,90
COC(=O)c1cccc(NC(=O)c2nn(C(C)C)c(=O)c3ccccc23)c1,104,11,99,99,8,99,nt,nt,nt,nt,nt,nt,nt
Cc1cc(NC(=O)CSc2nc(C(C)C)nc3sc(C)c(C)c23)no1,98,31,100,101,12,102,nt,nt,nt,nt,nt,nt,nt
C=C1SC(=Nc2ccccc2Cl)N(C(=O)c2sc3ccccc3c2Cl)C1(C)C,-16*,nt,9.4*,?,-2,-13*,nt,0,100,98,100,99,103
COc1cccc(Cn2c(Oc3ccccc3)nc3c2c(=O)n(C)c(=O)n3C)c1,83,43,86,90,1,-247*,83*,nt,nt,nt,nt,nt,nt
O=C(CN1CCc2ccccc2C1)Nc1ccc(Br)cc1,120,54,146*[activator],111,3,362,120*,2,100,94,100,99,104
SMILES,RGS4-Gao reg,GSH bead fluor,RGS8-Gao,RGS7-Gao,Avidin fluor,RGS16-Gao,RGS-Gao,Biotin-avidin,RGS8-Gao confirm,RGS7-Gao confirm,RGS16-Gao single,RGS4-Gao confirm,RGS19-Gao single
CC(=O)Nc1ccc(C(C#N)c2ccccc2)cc1 (configuration not stated),107,10,106,106,11,107,nt,nt,nt,nt,nt,nt,nt
Clc1ccc(Cl)c2sc(N3CCCC3)nc12,103,15,103,99,16,104,nt,nt,nt,nt,nt,nt,nt
CC(C)CC(=O)N/C(N)=N/c1nc2ccccc2o1,108,nt,100,?,9,100,nt,nt,nt,nt,nt,nt,nt
CCCC(CCC)C(=O)Nc1ccc2c(c1)N(C(=O)CN1CCN(C)CC1)c1ccccc1CC2,121,24,129,119,6,253*[activator],121*,1,105,104,102,102,100
COc1ccc(NC(=O)Cn2cc(S(=O)(=O)Cc3ccccc3)c3ccccc32)c(OC)c1,93,12,96,90,8,93,nt,nt,nt,nt,nt,nt,nt
c1ccc2c(C3=NNC(=NC4CCCCC4)SC3)c[nH]c2c1,96,5,79,95,8,5.2*,96*,0,102,101,103,105,97

# From PubChem BioAssay
